# Data published in PubChem BioAssay (EPA / NIEHS).
# Records with an inconclusive call do not appear. Calls of active or inactive are those of the source. How the source made its calls, unless noted: active means hit-call score of the fitted dose curve at least 0.9, where 1 is the maximum; inactive means score below 0.9.
# Legend:
# [1] = Tanguay_ZF_120hpf_TR_legacy: (Legacy) Oregon State University Tanguay Lab 120 Hour Post-fertilization zebrafish Assay for Touch Response (AID 2283667; active means hit-call score of the fitted dose curve at least 0.9, where 1 is the maximum)
# Outline: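 5D WT embryos; static exposure to 120 hpf, 28C, sealed/dark; DMSO 0.64% v/v final. TR scored present/absent; dead embryos excluded. Pos ctrl 5uM trimethyltin chloride.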
# [2] = CCTE_Padilla_ZF_144hpf_TERATOSCORE: (Legacy) CCTE's 144 Hour Post-fertilization zebrafish Assay Teratoscore, Padilla Lab (AID 2283679);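 on AC50: zebrafish embryos with chorions exposed by immersion from 6-8 hpf to 5 dpf with daily renewal; teratogenicity score from eye scoring of death hatching and malformations at 144 hpf; higher score means more developmental defects relative to DMSO baseline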
# Outline: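 Larvae scored by eye at 144 hpf for death, hatching and malformations after a day in clean Hanks'. Before that, daily-renewed exposure at 80 uM (0.4% DMSO, 26C) from roughly 6-8 hpf through 5 dpf, 4 embryos per chemical.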
# [3] = STM_H9_OrnithineISnorm_perc: Stemina devTOX quickPredict H9 human embryonic stem cell (hESC)-based Assay for Ornithine (ORN) Metabolite Biomarker, Normalized (AID 2283712);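 further: ornithine released into spent medium during last day measured by mass spectrometry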
# Outline: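 Undifferentiated H9 hESCs exposed 72 h with daily media and compound renewal; final 24-h conditioned medium analysed by UPLC-HRMS. Ornithine peak area normalised to spiked C13 standard and to median 0.1% DMSO control; viability by CellTiter-Fluor.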
# [4] = STM_H9_CystineISnorm_perc: Stemina devTOX quickPredict H9 human embryonic stem cell (hESC)-based Assay for Cystine (CYSS) Metabolite Biomarker, Normalized (AID 2283713)
# Outline: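 Undifferentiated H9 hESCs exposed 72 h, compound and media replaced every 24 h; final 24-h media analysed by UPLC-HRMS. Cystine normalized to C13 spike-in standard and median 0.1% DMSO control.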
# [5] = STM_H9_OrnCyssISnorm_ratio: Stemina devTOX quickPredict H9 human embryonic stem cell (hESC)-based Assay for Ornithine (ORN):Cystine (CYSS) Ratio (AID 2283714; active means hit-call score of the fitted dose curve at least 0.9, where 1 is the maximum)
# Outline: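 Steps: H9 hESCs in pluripotent state dosed 72h, medium plus compound renewed every 24h; conditioned medium from the final 24h deproteinized in 40% acetonitrile; ORN and CYSS quantified by UPLC-HRMS with C13 spike-ins; ratio relative to vehicle.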
# [6] = CEETOX_H295R_MTT_cell_viability: Viability Assessment in the CeeTox HT-H295R MTT Assay (AID 2283718);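 on AC50: curve fitted both ways so AC50 may mark viability loss or gain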
# Outline: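 MTT reduction (0.5 mg/ml, 4 h at 37 C; absorbance at 570 and 650 nm) gave viability as background-corrected percent change versus controls. H295R cells had 48 h forskolin (10 uM) prestimulation, then 48 h chemical exposure at 0.1% DMSO.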
# [7] = Tanguay_ZF_120hpf_ActivityScore_legacy: (Legacy) Oregon State University Tanguay Lab 120 Hour Post-fertilization zebrafish Assay Score for Activity (AID 2283742; active means hit-call score of the fitted dose curve at least 0.9, where 1 is the maximum;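 on AC50: dechorionated Tropical 5D wild-type zebrafish embryos held singly per well; static exposure from 6 hpf until 120 hpf at 28 °C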)
# Outline: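 Embryos are staged, enzymatically dechorionated at 4 hpf, placed individually at 6 hpf, then held in test chemical (0.64% DMSO) at 28C until 120 hpf. Mortality and malformations are scored by brightfield, with non-mortality endpoints skipped for dead embryos.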
# [8] = tested on: Thyroperoxidase (TPO), gene 445522; assay: CCTE_Simmons_GUA_TPO: CCTE's Guaiacol Assay for Thyroperoxidase (TPO) Inhibition, Simmons Lab (AID 2283750; active means hit-call score of the fitted dose curve at least 0.9, where 1 is the maximum)
# Outline: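 Porcine thyroid microsomes (25 ug) in 200mM potassium phosphate, preincubated 30 s at 37C with compound (8 concentrations, 5 nM–87.5 uM) and 35mM guaiacol; 1mM H2O2 starts reaction. Absorbance change at 450nm over first 80 s; loss of signal versus DMSO, three replicates.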
# [9] = read-out: Cytochrome P450 (CYP24A1_1), CYP24A1 (gene 1591); assay: LTEA_HepaRG_CYP24A1_1: Life Technologies and Expression Analysis (LTEA) Assay for Cytochrome P450 (CYP24A1_1) using HepaRG (AID 2283671); details: mRNA level, 48 h; actives raise or lower the signal
# Outline: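 In this test, gene induction or suppression of CYP24A1 in human HepaRG liver cells is measured by qRT-PCR after 48 h chemical treatment (eight concentrations, maximum 100 uM). Values are fitted bidirectionally relative to DMSO.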
structure (smiles),measurement,setting,value
CC(C)(c1cc(Br)c(O)c(Br)c1)c1cc(Br)c(O)c(Br)c1,outcome,[1],inactive
same,AC50,[2],4.24 µM (active)
same,outcome,[3],inactive
same,outcome,[4],inactive
same,outcome,[5],inactive
same,outcome,[6],inactive
same,AC50,[7],1.99 µM (active)
NC(=O)c1nc(-c2cccc(-c3cc(F)ccc3OCC(F)(F)C(F)(F)F)c2)n[nH]1,AC50,[1],26.6 µM (active)
same,AC50,[2],1.08 µM (active)
same,outcome,[3],inactive
same,AC50,[4],3.59 µM (active)
same,AC50,[5],3.99 µM (active)
same,outcome,[6],inactive
same,AC50,[7],30.9 µM (active)
Cc1c2ccccc2c(C)c2c1ccc1ccccc12,outcome,[1],inactive
same,AC50,[2],4.42 µM (active)
same,outcome,[3],inactive
same,AC50,[4],5 µM (active)
same,AC50,[5],5 µM (active)
same,outcome,[6],inactive
same,AC50,[7],8.83 µM (active)
same,AC50,[8],146 µM (active)
Cc1cn([C@H]2C[C@H](N=[N+]=[N-])[C@@H](CO)O2)c(=O)[nH]c1=O,outcome,[1],inactive
same,outcome,[2],inactive
same,outcome,[3],inactive
same,AC50,[4],2.32 µM (active)
same,AC50,[5],4.02 µM (active)
same,outcome,[7],inactive
CCN(CC)C(=O)c1cc(S(=O)(=O)Cc2ccccc2)c(N2CCC(c3ccccc3)CC2)cc1N(CC)CCN(C)C,outcome,[1],inactive
same,outcome,[9],inactive
same,AC50,[2],20.7 µM (active)
same,AC50,[7],17.2 µM (active)
O=c1ccc2ccccc2o1,outcome,[1],inactive
same,outcome,[2],inactive
same,outcome,[7],inactive
CN(C[C@@H](CC[N+]12CCC(C3CCCCC3)(CC1)CC2)c1ccc(Cl)c(Cl)c1)C(=O)c1cc(C(F)(F)F)cc(C(F)(F)F)c1,outcome,[1],inactive
same,AC50,[2],4.91 µM (active)
same,AC50,[3],7.48 µM (active)
same,AC50,[4],16.4 µM (active)
same,AC50,[5],14.4 µM (active)
same,AC50,[7],46.9 µM (active)
CC(C)(C)c1csc(-c2cc3cc(OCc4ccccc4CC(=O)O)ccc3o2)n1,outcome,[1],inactive
same,outcome,[9],inactive
same,AC50,[2],1.71 µM (active)
same,AC50,[7],27.1 µM (active)
CC[C@H](NC(=O)c1cc(F)ccc1NS(=O)(=O)c1cccc2cccnc12)c1ccccc1,outcome,[1],inactive
same,outcome,[2],inactive
same,outcome,[3],inactive
same,outcome,[4],inactive
same,outcome,[7],inactive
CCCCOC(=O)c1ccc(O)cc1,AC50,[1],49.3 µM (active)
same,AC50,[2],5.07 µM (active)
same,AC50,[3],42.3 µM (active)
same,outcome,[4],inactive
same,outcome,[5],inactive
same,outcome,[6],inactive
same,AC50,[7],41 µM (active)
CCCCOC(=O)CC(CC(=O)OCCCC)(OC(C)=O)C(=O)OCCCC,outcome,[1],inactive
same,AC50,[2],4.96 µM (active)
same,outcome,[7],inactive
C[C@]12CC[C@@H]3c4ccc(O)cc4CC[C@H]3[C@@H]1CC[C@H]2O,outcome,[1],inactive
same,outcome,[9],inactive
same,AC50,[2],15 µM (active)
same,outcome,[6],inactive
same,outcome,[7],inactive
O=C1c2ccccc2C(=O)N1CCc1noc(-c2ccc(CN3CCCCCC3)s2)n1,outcome,[1],inactive
same,outcome,[9],inactive
same,AC50,[2],20.2 µM (active)
same,outcome,[6],inactive
same,outcome,[7],inactive
O=c1c(-c2ccc(O)cc2)coc2cc(O)cc(O)c12,outcome,[1],inactive
same,AC50,[2],24.5 µM (active)
same,AC50,[3],48.8 µM (active)
same,AC50,[4],71.6 µM (active)
same,AC50,[5],73.7 µM (active)
same,AC50,[6],28.7 µM (active)
same,AC50,[7],20 µM (active)
COc1cccc([C@H](O)C2CCN(CCc3ccc(F)cc3)CC2)c1OC,outcome,[1],inactive
same,AC50,[2],124 µM (active)
same,outcome,[3],inactive
same,AC50,[4],6.34 µM (active)
same,AC50,[5],10 µM (active)
same,outcome,[6],inactive
same,outcome,[7],inactive
C[C@]12CC[C@@H]3c4ccc(O)cc4CC[C@H]3[C@@H]1CCC2=O,outcome,[1],inactive
same,outcome,[2],inactive
same,outcome,[6],inactive
same,outcome,[7],inactive
Cc1oc2c(NC(=O)c3c(Cl)cccc3Cl)cccc2c1C(C)(C)O,outcome,[1],inactive
same,AC50,[2],8.93 µM (active)
same,outcome,[6],inactive
same,AC50,[7],45.5 µM (active)
CCCCCCCCCCCCO,outcome,[1],inactive
same,outcome,[9],inactive
same,AC50,[2],62.8 µM (active)
same,outcome,[7],inactive
CCCOC(=O)c1cc(O)c(O)c(O)c1,outcome,[1],inactive
same,outcome,[9],inactive
same,outcome,[7],inactive
